Screening results: PubChem BioAssay, The Scripps Research Institute Molecular Screening Center
bovine MsrA act – bovine methionine sulfoxide reductase A activation. purified bovine MsrA, absorbance read-out. activation, % at 10.6 µM. 0.3% of 360,000 active. AID 602163; in the data active means activation above about 7.5%;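 further: 0% = vehicle and 100% = reference activator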
PKA-R1A activ – PKA-R1A complex activation | P00514+P68181 | PKA-R1A dissociation, Cy5-IP20 fluorescence polarization; scaled: DMSO 0%, 113 µM cGMP 100% | activation, % at 11.4 µM | 0.083% of 340,000 active | AID 504707;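 active means percent activation above the mean of all tested compounds plus 3 SD, cut at about 19% in these data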;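 further: higher means more PKAc released from R1A so a rise in polarization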
MsrA inhibitor – bovine MsrA inhibition. purified bovine MsrA, absorbance read-out. inhibition, % at 15.5 µM. 0.75% of 360,000 active. AID 651718; in the data active means inhibition above about 4.5%;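 further: 0% = vehicle wells with enzyme and 100% = reference inhibitor wells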
PKA-R2B act – activates the human PKA-R2B holoenzyme complex. P22694+P31323. PKA-R2B holoenzyme dissociation, Cy5-IP20 fluorescence polarization; R2B truncated from residue 108, S112A mutant; 0% DMSO only, 100% 113 µM cGMP. activation, % at 11.4 µM. 0.079% of 340,000 active. AID 504700;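 active means activation above a cutoff set at the mean over all compounds plus 3 SD, cut at about 18% in these data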;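 further: higher means more holoenzyme dissociation and a rise in polarization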
Target sequence (P31323 whole entry, looked up, other chains not shown, the tested form may be a part): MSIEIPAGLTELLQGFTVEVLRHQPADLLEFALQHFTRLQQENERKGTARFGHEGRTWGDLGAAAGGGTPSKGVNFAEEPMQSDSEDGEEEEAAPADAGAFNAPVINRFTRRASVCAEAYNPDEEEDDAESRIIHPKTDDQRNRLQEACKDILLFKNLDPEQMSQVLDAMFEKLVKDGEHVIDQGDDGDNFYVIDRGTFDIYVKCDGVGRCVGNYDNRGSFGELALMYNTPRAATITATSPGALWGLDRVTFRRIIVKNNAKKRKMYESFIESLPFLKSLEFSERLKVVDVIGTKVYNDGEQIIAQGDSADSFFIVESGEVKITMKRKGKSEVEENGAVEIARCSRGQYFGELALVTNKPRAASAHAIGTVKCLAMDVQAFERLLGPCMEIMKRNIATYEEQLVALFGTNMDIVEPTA
R2B FP artifact – counter-screen for PKA-R2B activators: fluorescence polarization artifacts | shares compounds with PKA-R2B act | FP artifact counterscreen | activation, % at 11.4 µM | 6% of 270 active | AID 504796; in the data active means activation above about 20%;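 further: Cy5 labelled IP20 peptide probe with compound but no PKA protein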
PKA-R2B confirm – confirmation of human PKA-R2B complex activators | shares compounds with PKA-R2B act | 9% of 270 active | fluorescence polarization, activation | activation, % at 11.4 µM; in the data active means activation above about 19%
Target sequence (P31323 whole entry, looked up): as the sequence (P31323 whole entry, looked up, other chains not shown, the tested form may be a part) above
* hit, by the source's call; i = inactive; / = not tested or not shown; + = active, no number; ! = repeats disagree. Hits are enriched below; roughly 1.1% of the tested compounds scored in any of these assays.

SMILES	bovine MsrA act	PKA-R1A activ	MsrA inhibitor	PKA-R2B act	R2B FP artifact	PKA-R2B confirm
Cc1ccc(S(=O)(=O)NC(C)(C)C)cc1C(=O)OCC(=O)N1CCCC1=O	1	-1	-1	20*	5	6
O=C(O)C1(C(=O)O)CCC1	-12	i	-1	+	i	i
CN1CCN(C(=O)/C(=C/c2ccc(N(C)C)cc2)NC(=O)c2ccccc2)CC1	-4	-9	4.6*	20*	6	4
CC(C)CSc1ccc(S(=O)(=O)NCC(=O)O)cc1[N+](=O)[O-]	0	0	0	19*	4	0
COc1ccc(CN2CCN(Cc3ccc4ccccc4c3)CC2)cc1OC	-5	-9	0	23*	-2	-5
O=C(c1ccc(OCC2CCCO2)cc1)N1CCN(c2ccccc2)CC1 (centres undefined)	-10	4	-1	19*	3	5
CC#CC(=O)NCC1(N(C)Cc2ccccc2)Cc2ccccc2C1	-4	5	-1	18*	6	2
C[C@@H]1CN([C@@H](C)CO)C(=O)c2cc(Br)cnc2O[C@H]1CN(C)C(=O)Cc1ccccn1	-1	10	1	-8	/	/
C[C@]12Cc3ccccc3C1CC1=N[C@@H](c3ccccn3)O[C@@]13C[C@@H]2C(=O)N3C1CCN(Cc2ccccc2)CC1 (some centres undefined)	/	/	-1	/	/	/
CCC(C)NS(=O)(=O)c1ccc(S(=O)(=O)N(CCc2ccc(OC)c(OC)c2)Cc2cccs2)cc1 (centres undefined)	1	-2	4	9	/	/
O=C(COc1cccc(-n2cnnn2)c1)Nc1ccc([N+](=O)[O-])cc1	-5	3	0	20*	2	3
C=CCNC(=O)c1onc(CSc2ccncc2)c1C(=O)NCC=C	-2	-9	0	22*	3	0
CN1CCN(C(=O)c2c(NC(=O)c3ccco3)sc3c2CCC(C(C)(C)C)C3)CC1 (centres undefined)	-4	-14	-1	1	/	/
COc1ccc(N(C)S(=O)(=O)c2ccc3c(c2)CCN3C(=O)C2CC2)c(OC)c1	-1	-7	0	-4	/	/
O=C(CSC1=NCCS1)N1CCCC1	2	-1	-1	22*	2	-2
COC(=O)c1ccc(N2CCN(S(=O)(=O)c3c(C)cc(C)cc3C)CC2)c([N+](=O)[O-])c1	-1	-14	1	18*	-5	-5
CCC(=O)Nc1sc2c(c1C(N)=O)CCC2	-1	4	1	22*	1	0
C[C@@]12CCC=C[C@H]1[C@H](c1ccccc1Br)N(Cc1ccccc1)C2=O	-2	2	0	11	-3	-3
COc1ccc(-c2ccc3c(c2)[C@@H]2C[C@H](N(C)C(=O)C(C)(C)C)[C@H]([C@H](C)O)C(=O)N2CC3)cc1	1	-4	1	4	/	/
C[C@H]1CN(c2ccc(N3CCN(C(=O)OC(C)(C)C)C[C@@H]3C)cc2C#N)CCN1Cc1ccccc1	/	/	0	/	/	/
COc1ccc(NC(=O)COC(=O)c2ccc3c(c2)OCO3)c(OC)c1	-7	8	0	-9	/	/
COc1ccc(-c2cc(C(F)(F)F)nc(N3CCOCC3)n2)cc1OC	-1	5	0	-9	/	/
CN(CCOc1ccccc1)CC(=O)Nc1ccc(Cl)cc1[N+](=O)[O-]	1	-2	1	21*	-2	-3
CCn1c(SCc2nc3scc(-c4ccccc4)c3c(=O)[nH]2)nnc1-c1ccc(Cl)cc1	-15	-2	-1	20*	-2	-3
Cc1csc(N(C(=O)c2cccc(S(=O)(=O)N(C)C)c2)c2ccccc2)n1	-5	9	0	-1	/	/
SMILES	bovine MsrA act	PKA-R1A activ	MsrA inhibitor	PKA-R2B act	R2B FP artifact	PKA-R2B confirm
COCC(=O)N[C@H]1CC[C@@H](CC(=O)OC)O[C@@H]1CO	/	/	2	/	/	/
CC(C)C(NC(=O)c1c(F)cccc1F)C(=O)N1CCN(S(=O)(=O)c2ccc(F)cc2)CC1 (centres undefined)	-3	5	0	-9	/	/
O=C(c1ccc(Cl)cc1)C1C2C(=O)N(c3ccccc3)C(=O)C2C2CCCN21 (centres undefined)	-4	4	1	-4	/	/
CSc1ccc(S(=O)(=O)NCC(=O)OC(C)C(=O)NCc2ccccc2)cc1[N+](=O)[O-] (centres undefined)	-4	-4	0	-4	/	/
CN(C)C(=O)N1CCN(C(=O)[C@H](CCc2ccccc2)NC(=O)[C@H]2O[C@@H](n3cnc4c(N)ncnc43)[C@H](O)[C@@H]2O)CC1	/	/	0	/	/	/
Nc1ncc(Br)cc1Br	-4	-9	1	-9	/	/
O=C(O)c1sccc1SCc1ccc(Cl)cc1Cl	-2	10	0	23*	2	15
Cn1cc(CCOCc2ccc(Br)cc2)c2ccccc21	/	/	1	/	/	/
S=C1NC2(CCCCCC2)NN1c1ccccc1	/	/	0	/	/	/
CC(C(=O)O)c1ccc(-c2ccccc2)c(F)c1 (centres undefined)	-8	-8	-1	21*!	0	5
CC(C(=O)Nc1ccccc1)c1ccc(-c2ccccc2)c(F)c1 (centres undefined)	-1	-6	/	-4	/	/
O=C1CC2(CCCC2)CC(=O)N1CCCCN1CCN(c2ncccn2)CC1	-13	12	1	23*	2	0
Cc1cnc(NC(=O)CC2OC(=O)c3ccccc32)s1 (centres undefined)	-4	-4	1	19*	3	1
COC(=O)[C@]12C[C@H](CC(=O)NCCc3ccccc3OC)C(=O)N(CCC3=CCCCC3)C1=C[C@H](C(C)(C)C)O[C@@H]2C	/	/	0	/	/	/
CCCc1cc(NC(=O)CCl)n(-c2ccccc2)n1	-4	0	0	20*	0	-3
Cc1ccc(OCc2cc(C(=O)NC(C)Cc3cnccn3)no2)cc1C (centres undefined)	0	4	-2	21*	7	5
COC(=O)[C@]1(CC(C)C)NC=C(C(=O)c2ccccc2)[C@@H]1c1cccs1	/	/	1	/	/	/
Cc1ccc2c(NC(=O)c3ccco3)cccc2n1	-1	1	1	7	/	/
COc1ccc2oc(=O)c(C(=O)NCc3ccc4c(c3)OCO4)cc2c1	-3	0	1	3	/	/
COc1ccccc1C(=O)NC(CCSC)C(=O)NCc1ccncc1 (centres undefined)	-5	7	-1	21*	0	1
COc1cccc(NC(=O)C(=O)NCCCN2CCCC2=O)c1	-4	9	0	20*	2	2
O=C(CSc1nc2c(c(C(F)(F)F)n1)CCc1ccccc1-2)NCc1ccco1	-1	8	1	1	/	/
Cc1ccc2nc(SCC(=O)Nc3cccc(Cl)c3)nc(=O)n2c1	-3	-3	1	-10	/	/
O=C1C2=C(SCCS2)C(=O)N1c1ccccc1	0	-9	0	24*	-3	-2
Cc1ccccc1N1CCN(S(=O)(=O)CC23CCC(CC2=O)C3(C)C)CC1 (centres undefined)	1	-1	-1	-3	/	/
O=C(N/N=C/c1cc(O)ccc1[N+](=O)[O-])c1ccc2c(c1)OCCO2	-6	-1	-1	19*	5	0
